{
  "source": "PubChem BioAssay (NCI)",
  "note": "The panel holds about 83,000 compounds, 20% with a hit somewhere; the sample as a whole holds those more often.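 How to read the values: 0–100, growth inhibition (40 = 60% inhibited); 0, no net growth; -100 to 0, cell death (-40 = 40% of starting cells died; -100 = all dead).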 Unmarked numbers belong to inactive results. The source made the active and inactive calls. Rule for the calls: active = growth percent below 10; inactive = the rest.",
  "data": [
    {"system": "MDA-MB-468 breast", "experiment": "NCI-60 one-dose screen, 48 h (100 = growth as untreated, 0 = no growth, -100 = all killed)", "conditions": "10 µM unless noted", "values": [
      {"smiles": "COC(=O)N[C@H]1CCc2cc(OC)c(OC)c(OC)c2-c2ccc(SC)c(=O)cc21", "growth": "-32% (active)"},
      {"smiles": "Cn1cc(C(=O)c2nc(-c3c[nH]c4ccccc34)no2)c2cc(F)ccc21", "growth": "63%"},
      {"smiles": "CCN(CC)CCCCNc1c2ccccc2[n+](C)c2c1[nH]c1ccccc12", "growth": "-58.5% (active)"},
      {"smiles": "O=C(CCCCCCN1CC(=O)N2[C@@H](c3ccccc3)c3[nH]c4ccccc4c3C[C@H]2C1=O)NO", "growth": "53.7%"},
      {"smiles": "CC[C@]12C=CCN3CC[C@@]4(c5ccc(OC)cc5N(C)[C@H]4[C@@](O)(C(=O)OC)[C@@H]1OC(=O)CCC(=O)N[C@@H](Cc1c[nH]c4ccccc14)C(=O)OC)[C@@H]32", "growth": "-20.8% (active)"},
      {"smiles": "COC1=CC2C=C(C3N(c4ccccc4)NC(=O)[C@@H]4CCCN34)C(=O)NC2C=C1", "note": "(stereo not given in full)", "growth": "114%"},
      {"smiles": "O=C(CNC1CCCCC1)Nc1ccc(-c2nc3ccccc3s2)cc1", "growth": "35.9%"},
      {"smiles": "O=C(CCl)Nc1ccc2c(Nc3cc(O)ccc3Cl)ncnc2c1", "growth": "-61.7% (active)"},
      {"smiles": "C[C@@H](C[C@H](CCO)c1ccccc1)c1ccc2ccccc2c1", "growth": "-54.1% (active)"},
      {"smiles": "COC(=O)c1nc(-c2ccc(C)cc2)oc1S(=O)(=O)c1cccc(OC)c1", "growth": "71.7%"},
      {"smiles": "Cc1cc(C)c(CCc2cc(C)c(C)cc2C)cc1C", "growth": "109%"},
      {"smiles": "CN(C)c1ccc(/C=N\\Nc2cc(=O)[nH]c3ccc(Cl)cc23)cc1", "growth": "107%"},
      {"smiles": "O=C(/C=C/c1c(-c2ccccc2)[nH]c2ccccc12)S(=O)(=O)c1ccccc1", "growth": "18.7%"},
      {"smiles": "CCN(CC)CCOc1cccc2c1C(=O)c1ccccc1C2=O", "growth": "91.4%"},
      {"smiles": "Cc1cc(C)c2c(c1)N1OC(C2)C[C@H]1/C=C/c1ccccc1", "note": "(stereo not given in full)", "growth": "92.4%"},
      {"smiles": "O=[N+]([O-])c1cc(Br)c2cccc3c2c1CC3", "growth": "97.3%"},
      {"smiles": "CC1CC(=O)OC(C)C1", "note": "(stereo not given)", "growth": "99.6%"},
      {"smiles": "CCCCCN1C(=O)/C(=c2\\sc3n(c2=O)C2C(NN=3)N(CC)C(=O)N2CC)c2ccccc21", "note": "(stereo not given)", "growth": "5.08% (active)"},
      {"smiles": "CCn1c(Cc2ccccc2Nc2c(Cl)cccc2Cl)nnc1SCC(=O)Nc1ccccc1C(F)(F)F", "growth": "69.9%"},
      {"smiles": "N#Cc1c(-c2ccc(F)cc2)n2c(nc1=O)SC(=O)C2=O", "growth": "94.5%"},
      {"smiles": "CC(C)(C)c1cc(-c2nc3ccc(N4CCN(CCO)CC4)cc3[nH]2)cc(C(C)(C)C)c1O", "growth": "52.7%"},
      {"smiles": "CNc1ncc2cc(-c3ccc(-c4ncccc4F)cc3Cl)c(=O)n(CC3OCC(N)CO3)c2n1", "note": "(stereo not given)", "growth": "34.5%"},
      {"smiles": "S=c1[nH]nc(Cn2c3ccccc3c3ccncc32)o1", "growth": "115%"},
      {"smiles": "O=C1c2c(Cl)c(Cl)c(Cl)c(Cl)c2C(=O)C2(Cl)CC=CCC12Cl", "note": "(stereo not given)", "growth": "-77.2% (active)"},
      {"smiles": "CCOC(=O)C1=NN(c2ccccc2)C(=O)/C1=C\\N1C(=O)CC(=O)NC1=S", "growth": "114%"},
      {"smiles": "COc1ccc(-c2nc3cc(C(=O)NC4CCCCC4)ccc3n2C2CCCCC2)cc1", "growth": "109%"},
      {"smiles": "CC(C)c1ccc(NCc2cn(-c3ccc(C(=O)O)cc3)nc2-c2cc(C(F)(F)F)cc(C(F)(F)F)c2)cc1", "growth": "102%"},
      {"smiles": "COc1ccc(C2c3sc4c(F)cccc4c3Oc3nc[nH]c(=O)c32)cc1", "note": "(stereo not given)", "growth": "54.6%"},
      {"smiles": "c1ccc(CNc2ccc3nc(CCC4CCCCC4)[nH]c3c2)cc1", "growth": "43%"},
      {"smiles": "O=c1c(O)cccn1CCCNCCCN(CCCn1cccc(O)c1=O)CCCn1cccc(O)c1=O", "growth": "109%"},
      {"smiles": "CC(C)(C)CC(C)(C)NC(=O)Nc1ncccc1OCc1ccccc1", "growth": "96%"},
      {"smiles": "Clc1cc(Cl)cc(-c2cnc3nonc3n2)c1", "growth": "82%"},
      {"smiles": "COc1ccc(C(=O)c2cc(OC)c(OC)c(OC)c2)cc1O", "growth": "-14.4% (active)"},
      {"smiles": "Cc1ccc(C)c2c1CCC2=O", "growth": "63.4%"},
      {"smiles": "CC(=O)C1N=NCC1c1ccccc1", "note": "(stereo not given)", "growth": "102%"},
      {"smiles": "COC(=O)c1c2c(c(C)[n+]([O-])c1C)C(=O)C(NCc1cccc(OC)c1)=CC2=O", "growth": "-21.3% (active)"},
      {"smiles": "COc1ccc(-c2nn(-c3cccc(NC(=O)Nc4cccc(C(F)(F)F)c4)c3)cc2-c2ccncc2)cc1Cl", "growth": "27.5%"},
      {"smiles": "CCCCOC(=O)c1cc(O)c(O)c(O)c1", "growth": "96.5%"},
      {"smiles": "CN(C)CCCOc1ccc(OCCCN(C)C)c2c1C(=O)c1ccccc1C2=O", "growth": "-33.7% (active)"},
      {"smiles": "CCOC(=O)C1=C(c2ccccc2)N=C2SC=C(c3ccc(Cl)cc3)N2C1c1ccc(Br)cc1", "note": "(stereo not given)", "growth": "54.3%"}
    ]}
  ]
}
